We go through 40 compounds from PubChem BioAssay AID602364 (National Center for Advancing Translational Sciences (NCATS), 2012).

Records with an inconclusive call do not appear. Activity calls are given as the source filed them. The call rests on the fitted dose curve; in most records, active means well fitted inhibition curve with a large enough effect; inconclusive means small, poorly fitted or top-dose-only effect; inactive means flat fitted curve, though single readings scatter.

For this experiment, the target named is Luciferin 4-monooxygenase (Photinus pyralis) (UniProt P08659). As to the kind of experiment: FLuc inhibitory activity for the follow-up compounds in a biochemical assay with 1mM ATP. Particulars: purified P. pyralis luciferase, luminescence; series mostly up to 57.5 µM; activity change, negative = inhibition: at the top concentration. The text has this: NCGC Assay Overview: Firefly (Photinus pyralis) luciferase is one of the most commonly used transcriptional reporters. It is considered one of the more dynamically responsive reporters - that is, responsive to changes in reporter transcription - as it requires no post-translational modifications and is enzymatically active directly after protein synthesis (Wood, 1998). With no endogenous expression in mammalian cells and without the requirement of external excitation, it offers very little background signal, thus generally providing excellent signal to background for most assays. Previous profiling work to determine the prevalence of compounds that affect FLuc enzymatic activity (PubChem AID 411) identified that ~3% of the MLSMR library (then at ~72K) inhibited FLuc. […] Of the compounds identified in this profile that inhibited FLuc, 151 compounds were selected for further analysis, in an effort to better understand their mode of inhibiting FLuc. The assay described here was to determine the activity of the compounds in a FLuc assay that contained a KM concentration of D-luciferin and a high concentration (1mM) of ATP.
Sequence of Luciferin 4-monooxygenase (Photinus pyralis) (P08659 whole entry, looked up): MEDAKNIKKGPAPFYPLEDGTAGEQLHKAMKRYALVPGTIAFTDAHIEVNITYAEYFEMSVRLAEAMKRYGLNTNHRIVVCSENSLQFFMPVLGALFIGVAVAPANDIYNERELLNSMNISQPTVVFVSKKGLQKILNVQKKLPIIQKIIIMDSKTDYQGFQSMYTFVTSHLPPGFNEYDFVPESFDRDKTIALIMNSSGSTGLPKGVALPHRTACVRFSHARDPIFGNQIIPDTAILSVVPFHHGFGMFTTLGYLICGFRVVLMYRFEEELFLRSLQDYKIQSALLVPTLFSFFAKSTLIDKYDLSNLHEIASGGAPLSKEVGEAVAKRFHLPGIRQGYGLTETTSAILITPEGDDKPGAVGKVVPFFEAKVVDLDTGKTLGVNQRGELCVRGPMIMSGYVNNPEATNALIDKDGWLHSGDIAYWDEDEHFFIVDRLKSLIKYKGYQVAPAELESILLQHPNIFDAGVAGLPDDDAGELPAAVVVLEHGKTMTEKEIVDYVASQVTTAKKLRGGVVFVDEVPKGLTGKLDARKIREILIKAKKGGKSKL
NCGC Assay Protocol Summary: Reagents: 50mM Tris acetate, pH 7.5; 10mM Mg acetate; 10uM D-luciferin (Sigma #L9504); 1mM ATP; 0.01% Tween-20; 0.05% BSA; 10nM P. pyralis luciferase (Sigma #L9506) Control compounds used were two known firefly luciferase inhibitors (3-(5-(3-chlorophenyl)-1,2,4-oxadiazol-3-yl)benzoic acid and 5-(2-fluorophenyl)-3-phenyl-1,2,4-oxadiazole), and DMSO. Three microliters containing firefly luciferase substrates in buffer (final concentrations: 50mM Tris acetate, pH 7.5, 10mM Mg acetate, 0.01% Tween-20, 0.05% BSA, 10uM D-luciferin, 1mM ATP) are dispensed into each well of a Greiner white, solid-bottom 1536-well format plate using a flying reagent dispenser (FRD). These assay plates were then treated with 23nL of compound or DMSO using a Kalypsys pin tool, which allows for delivery of a 12-point intraplate titration of each compound to the assay plate (quantitative HTS), with a final compound concentrations ranging from approximately ~60uM to 0.3nM. One microliter of firefly luciferase in […] Tris-acetate buffer was then delivered by FRD to each well for a final enzyme concentration of 10nM. Luciferase activity was then measured using a ViewLux CCD imager (PerkinElmer), with an average exposure time of 2-30 seconds (2X binning, medium/high gain).
`COc1cc(OC)cc(-c2nc3ccccc3s2)c1`: the Potency is 4.11 µM (active).

Turning to `COc1ccc(-c2nc3ccccc3s2)cc1NC(=O)c1ccc(F)cc1`, the “activity change, negative = inhibition” value is -4.53% (inactive).

Take `COc1ccc(Br)cc1C(=O)Nc1ccc(C(=O)O)cc1`: the “activity change, negative = inhibition” value is -16.8% (inactive).

On to `Oc1ccc(-c2nc3ccccc3s2)c(O)c1`, for which the Potency was 2.59 µM (active).

Regarding `Cc1ccc2sc(-c3ccc(NC(=O)c4cc(-n5cnnc5)ccc4Cl)cc3)nc2c1`, the Potency is 1.63 µM (active).

For the compound `Cc1ccc2nc(-c3ccc(N)cc3)sc2c1`, the Potency is 0.0231 µM (active).

Take `O=C(COC(=O)c1ccccc1[N+](=O)[O-])c1ccc2c(c1)OCO2`: the Potency was 0.0046 µM (active).

For `Nc1ccccc1-c1nc2ccccc2s1`, the Potency was 2.91 µM (active).

As for `COc1c(C)cccc1C(=O)Nc1ccc(-c2nc3ccccc3s2)c(Cl)c1`, the “activity change, negative = inhibition” value is 6.89% (inactive).

Regarding `O=C(Nc1ccccc1-c1nc2ccccc2s1)c1cccnc1`, the Potency is 36.6 µM (active).

For the compound `O=C(Nc1ccccc1C(=O)O)c1cccc(S(=O)(=O)N2CCCC2)c1`, the Potency was 16.3 µM (active).

For the compound `COc1ccc(C(=O)Nc2nc3ccc(OC)cc3s2)cc1`, the Potency was 5.8 µM (active).

With `O=C(Nc1cccc(-c2nc3ccccc3s2)c1)c1cc(-n2cnnc2)ccc1Cl`, the Potency is 9.19 µM (active).

As to `CC(C)Oc1ccc(C(=O)Nc2ccc(-c3nc4ccccc4s3)cc2)cc1`, the “activity change, negative = inhibition” value is -9.43% (inactive).

With `CC(C)(C)C(=O)Nc1ccc(-c2nc3ccccc3s2)cc1`, the Potency is 0.0259 µM (active).

`Nc1ccc2nc(-c3ccccc3)sc2c1`: the Potency was 0.0366 µM (active).

For `O=C(Nc1c(Cl)cc(Cl)cc1-c1nc2ccccc2s1)c1ccc(Br)o1`, the “activity change, negative = inhibition” value was -1.44% (inactive).

As to `C/C(=N\NC(=O)c1ccccc1NC(=O)c1ccc(Cl)cc1)c1ccncc1`, the Potency was 0.146 µM (active).

As for `COc1ccc(-c2cccc(C(=O)Nc3cccc(C(=O)O)c3)c2)cc1`, the Potency is 5.8 µM (active).

Consider `O=C(O)c1cccc(NC(=O)c2cccc(NC(=O)C3CCCO3)c2)c1` (stereo not given), for which the Potency was 4.11 µM (active).

On to `COc1ccc2nc(NC(=O)c3ccc4ncsc4c3)sc2c1`, for which the Potency was 1.46 µM (active).

As to `O=C(Cc1ccccc1)Nc1ccccc1C(=O)Nc1ccc(C(=O)O)cc1`, the “activity change, negative = inhibition” value was 2.57% (inactive).

Turning to `COc1ccc2nc(NC(=O)Cc3cccs3)sc2c1`, the Potency was 4.11 µM (active).

Regarding `Cc1ccc(C(=O)Nc2cccc(C(=O)O)c2)cc1`, the Potency is 0.651 µM (active).

On to `COc1cccc(OC)c1C(=O)Nc1cccc(C(=O)Nc2cccc(C(=O)O)c2)c1`, for which the Potency was 4.61 µM (active).

On to `COc1cc(OC)cc(C(=O)Nc2ccccc2-c2nc3ccccc3s2)c1`, for which the “activity change, negative = inhibition” value was 5.57% (inactive).

Turning to `O=C(Nc1ccccc1C(=O)O)c1cccc(NC(=O)c2ccco2)c1`, the Potency was 18.3 µM (active).

Take `Cc1ccc2nc(-c3ccc(NC(=O)CN4CCN(C(=O)c5ccco5)CC4)cc3)sc2c1`: the Potency is 4.11 µM (active).

Consider `O=C(Nc1ccccc1C(=O)O)c1cccc(NC(=O)c2ccc(Br)o2)c1`, for which the Potency is 32.6 µM (active).

Turning to `CCOc1ccc2nc(NC(=O)c3ccccc3)sc2c1`, the Potency was 0.0919 µM (active).

Consider `COc1ccc(C(=O)Nc2cccc(C(=O)O)c2)cc1S(=O)(=O)N1CCCC1`, for which the Potency is 14.6 µM (active).

In the case of `COc1ccc2nc(NC(=O)c3cccs3)sc2c1`, the Potency was 7.3 µM (active).

On to `O=C(O)c1cccc(NC(=O)c2ccc(Cl)c(S(=O)(=O)N3CCCCCC3)c2)c1`, for which the Potency was 0.366 µM (active).

In the case of `CC(C)(C)NC(=O)c1ccccc1-c1nc2ccccc2s1`, the “activity change, negative = inhibition” value was -11.8% (inactive).

In the case of `Nc1ccccc1C(=O)Nc1cccc(C(=O)O)c1`, the Potency is 3.66 µM (active).

Consider `Cc1ccc2sc(-c3ccc(N)cc3)nc2c1`, for which the Potency was 0.0366 µM (active).

For the compound `COc1ccc2nc(NC(=O)c3ccc([N+](=O)[O-])o3)sc2c1`, the Potency is 3.26 µM (active).

For the compound `O=C(O)c1cccc(NC(=O)c2cccc(S(=O)(=O)N3CCc4ccccc43)c2)c1`, the Potency was 18.3 µM (active).

In the case of `COc1ccc(NS(=O)(=O)c2cccc(C(=O)Nc3ccccc3C(=O)O)c2)cc1`, the “activity change, negative = inhibition” value was -2.81% (inactive).

In the case of `O=C(O)c1cccc(NC(=O)c2ccc(S(=O)(=O)c3ccccc3)cc2)c1`, the Potency was 11.6 µM (active).
